12 compounds from PubChem BioAssay (NCI) can be followed below.

The structures appear in SMILES notation. The panel holds about 83,000 compounds, 20% with a hit somewhere; the sample as a whole holds those more often.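 Growth was measured after 48 h exposure to one concentration of compound in 96-well plates. Values under 10 count as active.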 Unmarked numbers belong to inactive results. The source made the active and inactive calls.

In this assay the test system is MDA-MB-468 breast. Briefly: NCI-60 one-dose screen, 48 h (100 = growth as untreated, 0 = no growth, -100 = all killed). To be noted: 10 µM unless noted.

Regarding `C=C1C(=O)O[C@H]2[C@H]1CC/C(Cn1cc(-c3ccc(F)cc3)nn1)=C\CC[C@@]1(C)O[C@@H]21`, the growth was -53.1% (active).

`O=C(/C=C(/C=C/c1ccc2[nH]ccc2c1)OB(F)F)/C=C/c1ccc2[nH]ccc2c1`: the growth is -57% (active).

As for `COc1ccc2c(c1)C(=O)c1c-2c(OCCN(C)C)nc2cc(OC)ccc12`, the growth was 15.9%.

As for `S=C(N/N=C/c1ccccn1)Nc1ccccn1`, the growth was -1.71% (active).

As to `CC(C)C1CCC(C)C(C2(C#N)C(N)=NC(N)=C2C#N)C1=O` (configuration not stated), the growth was 107%.

Consider `O=C1c2c(c3c4cccnc4[nH]c3c3ccc4ccccc4c23)C(=O)N1CCN1CCOCC1`, for which the growth was 62.8%.

For `COc1ccc2[nH]c(C(=O)OCc3ccc4cccc(O)c4n3)cc2c1`, the growth was -70.8% (active).

As for `O=C(/C=C/c1ccccc1)n1c(-c2ccccc2)nc2ccccc21`, the growth is 98.2%.

Take `COc1ccc(OC)c(/C=C/C(=O)c2c(C)nc3ccccc3c2/C=C/c2ccccc2)c1`: the growth is 60.5%.

For `O=C1c2cccc3cccc(c23)C(=O)N1N1C(=O)c2cccc3c(NC4CCCCC4)ccc(c23)C1=O`, the growth was 100%.

`CC1=C(C(=O)Nc2ccc(F)cc2)C(c2ccc(C)cc2)C2=C(CC(C)(C)CC2=O)N1` (configuration not stated): the growth was 84.7%.

As for `CC1/C=C/C=C/C=C/C=C/C=C/C=C/C=C/C(O[C@@H]2O[C@H](C)[C@H](O)[C@@H](O)[C@@H]2N)CC(O)C(C(=O)O)C(O)CC(=O)CC(O)CC(O)CC(O)CC(=O)CCCC(=O)CC(=O)OC1C(C)CC(C)C(O)CC(=O)c1ccc(N)cc1` (some centres not stated), the growth was -89.7% (active).
